# CCHF vOTU inh: CCHFV vOTU protease inhibitors, primary screen, biochemical, Pep-AMC substrate, fluorescence; Crimean-Congo hemorrhagic fever virus L polyprotein viral ovarian tumor (vOTU) protease …; inhibition, % at 11.5 µM; hit rate 0.55% among 370,000; AID 651958, 2012; in the data active = inhibition above about 30%; note: 0% = vehicle wells with enzyme and 100% = no enzyme wells
# RecA splice inh: Mtb RecA intein splicing inhibitors, primary screen, biochemical, fluorescence, HTS | cell-free RecA intein splicing | inhibition, % (concentration not given with the values) | hit rate 0.75% among 290,000 | AID 2221, 2009; in the data active = inhibition above about 30%;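 note: 0% = vehicle wells and 100% = reference inhibitor control wells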
# Target sequence (P9WHJ3 whole entry, looked up, canonical isoform): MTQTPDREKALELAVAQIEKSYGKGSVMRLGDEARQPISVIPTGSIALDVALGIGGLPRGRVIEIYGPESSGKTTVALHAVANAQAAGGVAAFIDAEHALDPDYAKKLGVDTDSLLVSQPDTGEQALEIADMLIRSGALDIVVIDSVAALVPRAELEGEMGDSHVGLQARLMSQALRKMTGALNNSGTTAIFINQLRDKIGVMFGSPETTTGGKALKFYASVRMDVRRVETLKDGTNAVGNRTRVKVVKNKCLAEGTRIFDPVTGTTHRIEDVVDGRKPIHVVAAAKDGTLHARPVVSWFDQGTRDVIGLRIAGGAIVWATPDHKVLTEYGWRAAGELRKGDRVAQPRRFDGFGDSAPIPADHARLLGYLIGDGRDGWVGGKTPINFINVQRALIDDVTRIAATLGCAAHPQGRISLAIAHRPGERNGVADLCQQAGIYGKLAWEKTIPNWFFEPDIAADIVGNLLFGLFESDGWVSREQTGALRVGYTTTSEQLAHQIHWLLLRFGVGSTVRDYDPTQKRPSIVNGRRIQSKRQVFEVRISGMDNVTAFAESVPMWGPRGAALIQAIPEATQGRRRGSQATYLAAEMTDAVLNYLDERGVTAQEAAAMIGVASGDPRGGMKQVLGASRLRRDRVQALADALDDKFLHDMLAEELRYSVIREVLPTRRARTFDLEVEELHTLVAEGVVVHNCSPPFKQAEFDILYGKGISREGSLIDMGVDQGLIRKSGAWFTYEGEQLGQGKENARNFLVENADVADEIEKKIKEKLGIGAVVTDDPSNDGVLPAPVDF
# Mtb hypoxia rep: PubChem AID 1159583. M. tuberculosis hypoxia-regulated fluorescent reporter, fluorescence. fluorescence inhibition, % (concentration not given with the values). hit rate 0.1% among 300,000; in the data active = fluorescence inhibition mostly above about 23%, no sharp cut-off; inactive = mostly below about 17%
# PfHsp40 yeast: rescue of yeast from PfHsp40 toxicity, primary screen, S. cerevisiae, ATP luminescence. growth rescue, % at 12.5 µM. AID 504582, 2011. S. cerevisiae expressing PfHsp40, growth rescue. hit rate 0.68% among 340,000; in the data active = growth rescue above about 28%, passing the limit was not always enough;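 note: yeast W303a lacking pdr1 and pdr3 grown in galactose medium; growth measured after three days at 30 °C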
# Mtb bLac sens: beta-lactam sensitization of Mtb H37Rv, H37Rv; hit rate 0.27% among 330,000; M. tuberculosis H37Rv growth with meropenem, percent inhibition; inhibition, % at 25 µM;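 note: growth measured after seven days incubation then overnight dye step; 0% = bacteria only wells and 100% = bacteria with antibiotic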
# GFP chromo cs: counter-screen: blocks GFP chromophore formation, dose response, counter-screen, biochemical, fluorescence, homogeneous | EC50, µM | hit rate 83% among 2,100 | AID 434968, 2010 | shares compounds with RecA splice inh | cell-free GFP chromophore formation
# The depositor's hits bear a star; i = inactive; nt = not tested or not shown. A selection: hits, their analogues and other compounds. The true share with any hit is near 1.7%. Unless noted, the rule behind the calls is not given here.
SMILES,CCHF vOTU inh,RecA splice inh,Mtb hypoxia rep,PfHsp40 yeast,Mtb bLac sens,GFP chromo cs
O=[N+]([O-])c1ccc(-n2cnc3ccccc32)c([N+](=O)[O-])c1,-11.8,-0.2,41.6*,1.4,98.7,nt
Cc1ccc(C(C)NC(=S)NCc2ccc(F)cc2)cc1C (stereo unspecified),2.6,7.5,-0.7,11.0,-6.2,nt
Cc1cc(C)cc(OC(=O)CS(=O)c2ccc(C(F)(F)F)cc2[N+](=O)[O-])c1 (stereo unspecified),8.8,43.0*,5.2,-0.5,77.1,6.33*
COc1ccc(C(c2c(C)[nH]n(-c3ccccc3)c2=O)c2c(C)[nH]n(-c3ccccc3)c2=O)cc1OC,84.2*,98.4*,5.2,-0.6,6.8,1.27*
CCN1CC2C3C(=O)N(C)C(=O)C3[C@](C)(C1=O)N2C(=O)c1ccc(F)cc1 (stereo partly specified),nt,nt,9.6,nt,nt,nt
CCOC(=O)C1=C(C)n2c(s/c(=C/c3cccc([N+](=O)[O-])c3)c2=O)=NC1c1ccc(O)c(OC)c1 (stereo unspecified),-12.9,35.1*,nt,3.5,nt,36*
CCc1cc(C(=O)c2ccc(C)cc2)c(NC(=O)CCl)s1,10.2,73.6*,16.5,3.0,97.4,14.3*
CC(C)(C)NC(=O)C(c1cccs1)N(CC1CCCO1)C(=O)c1ccc(-c2ccccc2)[nH]1 (stereo unspecified),20.8,33.4*,7.6,0.8,-10.1,>38
Nc1nc(-c2ccc(Cl)cc2)c(S(=O)(=O)c2ccccc2)s1,12.1,3.1,13.9,0.4,5.4,nt
O=C(Oc1ccccc1C(=O)Nc1ccccc1)c1ccccc1Br,2.6,54.2*,7.8,1.3,7.3,35.9*
CN(C)S(=O)(=O)c1cccc(NC(=S)NN=Cc2cc(Br)ccc2O)c1,nt,nt,-2.2,nt,nt,nt
Cc1cc(C)nc(SCC(=O)NN=Cc2cccn2-c2ccc(O)cc2)n1,nt,nt,1.0,nt,nt,nt
Cc1ccc(Sc2c([N+](=O)[O-])ncn2C)cc1,4.0,52.8*,8.7,0.1,-14.1,>38
Brc1ccc(C2CN3CCSC3=N2)cc1 (stereo unspecified),nt,nt,2.2,nt,nt,nt
CS/C(Nc1cc(Cl)ccc1Cl)=C(/C#N)C(=O)c1ccco1,17.8,64.9*,nt,1.1,99.8,27.3*
NC(=O)C1CC2(CC(c3cccc(NC(=O)c4ccccc4)c3)=NO2)CN1C(=O)C1CCC(=O)N1 (stereo unspecified),nt,nt,5.9,nt,nt,nt
CCCCN(C(=O)c1cccc2c(=O)c(C)c(-c3ccccc3)oc12)c1ccccc1,2.9,32.8*,1.3,-0.8,nt,>38
COc1ccc(N2C(=O)CC(N(CCc3ccccc3)C(=O)/C=C/C(=O)O)C2=O)cc1 (stereo unspecified),-8.9,0.8,6.3,-0.6,-1.2,>38
N#Cc1ccc(C23CC4(C2)C(CN(Cc2ccc(C(F)(F)F)cc2)C4c2ccccc2)C3c2ccc(Cl)nc2)cc1 (stereo unspecified),nt,nt,-3.4,nt,nt,nt
COc1ccccc1NS(=O)(=O)c1cc([N+](=O)[O-])ccc1NN=Cc1c(C)[nH]c2ccccc12,nt,nt,3.7,nt,nt,nt
COc1cc(NC2CCCCC2O)c2nc(-c3ccc(Cl)cc3)ccc2c1 (stereo unspecified),24.3,51.2*,9.1,0.9,20.6,0.179*
NC(=NO)c1ccc(NC(=O)c2ccc(Br)o2)cc1,nt,nt,8.6,nt,nt,nt
O=C(CCl)Nc1c(C(=O)Nc2ccc3c(c2)OCCO3)oc2ccccc12,6.0,30.9*,25.7,-0.4,94.1,3.65*
CC(CC(=O)NCc1ccco1)=NNC(=O)c1ccc([N+](=O)[O-])cc1Cl,nt,nt,-1.0,nt,nt,nt
O=c1[nH]c(N2CCOCC2)cc2ccccc12,5.5,69.0*,-0.6,-1.5,-11.2,23.9*
SMILES,CCHF vOTU inh,RecA splice inh,Mtb hypoxia rep,PfHsp40 yeast,Mtb bLac sens,GFP chromo cs
Cc1oc2cc([N+](=O)[O-])c(O)c([N+](=O)[O-])c2c1C(=O)c1ccc(Cl)cc1,12.7,37.2*,21.2,-1.2,-4.3,21.7*
COc1ccc(C(=O)/C=C/Sc2nc3ccccc3o2)cc1,-12.3,45.8*,nt,0.5,98.2,>38
Cc1nnc(NC(=O)CSc2ccc(-c3cccnc3)nn2)s1,-5.6,0.1,9.7,3.0,-2.8,nt
O=C(CSc1ncn[nH]1)NN=Cc1ccc(C(F)(F)F)cc1,nt,nt,0.2,nt,nt,nt
c1ccc2[nH]c(CN3CCOCC3)nc2c1,-7.5,-4.8,5.7,-0.3,2.9,nt
ONc1cccnc1-n1nc(C(F)(F)F)cc1C(F)(F)F,nt,82.4*,nt,nt,1.9,>38
Cc1nn(-c2ccccc2)c(C)c1C=NO,nt,nt,13.2,nt,nt,nt
CC(C)C(=O)NC(=O)C1CCCN1C(=O)C=Cc1ccccc1 (stereo unspecified),nt,nt,17.8,nt,nt,nt
COc1cccc(N2CC(C(=O)Nc3nnc(SCC(=O)c4ccccc4)s3)CC2=O)c1 (stereo unspecified),-6.0,94.1*,0.2,-0.2,8.1,>38
CCC(=O)Nc1cccc(C2=NOC3(C2)CC(C(N)=O)N(C(=O)Cc2ccc([N+](=O)[O-])cc2)C3)c1 (stereo unspecified),nt,nt,0.3,nt,nt,nt
N#Cc1c2ccc(O)cc2n2ccccc12,-27.7,i,-6.1,55.2*,62.9,nt
CC[C@@H](C(=O)[C@@H](C)[C@@H](O)[C@H](C)CCc1ccc(C)c(O)c1C(=O)O)[C@H]1O[C@](CC)([C@H]2CC[C@](O)(CC)[C@H](C)O2)C[C@@H]1C,19.1,18.3,nt,184.3*,56.5,nt
N#CC1=C(N)Oc2n[nH]c(-c3cccs3)c2C1c1ccco1 (stereo unspecified),-6.4,82.7*,6.7,0.7,-0.2,18.4*
COCc1[nH]nc2c1C(c1ccccc1Cl)C(C#N)=C(N)O2 (stereo unspecified),-8.6,24.4,6.8,-1.7,-8.2,nt
O=C(Nc1cccc([N+](=O)[O-])c1)NC1CCS(=O)(=O)C1 (stereo unspecified),-3.3,1.8,-0.9,1.0,3.0,nt
Cc1nc(COC(=O)c2cc(O)c3ccccc3c2O)cs1,21.1,56.0*,13.8,0.4,nt,6.2*
COC(=O)C1=C(c2cccc(OCc3ccccc3)c2)CC2CCC1N2C(=O)NCc1ccccc1OC (stereo unspecified),nt,nt,11.1,nt,nt,nt
O=c1[nH]c(O)c(N=Nc2cc([N+](=O)[O-])ccc2O)c(=O)[nH]1,25.3,73.1*,11.0,-1.7,-6.9,12*
Cn1cc(/C=C/c2cc[n+](C)cc2)c2cc(F)ccc21,nt,-5.3,22.2,4.6,0.5,nt
Cc1ccc(S(=O)(=O)NC(=O)Nc2ccc(N(C)C)cc2)cc1,50.4*,49.1*,11.7,0.5,-9.4,19*

# Source: PubChem BioAssay
